# Laboratory results: PubChem BioAssay (Tox21)
# Where “and” joins values, the source holds several entries; their conditions need not be identical. Equal values may be shown once. Records with an inconclusive call do not appear. Where a call stands in place of a potency, no number is given. Calls of active or inactive are those of the source. Calls come from the whole dose curve; as a rule, active = well fitted cell-killing curve with a large enough effect in the repeat runs; inconclusive = weak or mixed curves, or effect the other way; inactive = flat fitted curve, though single readings scatter.
# Test: cAMP Responsive Elements (CRE) small molecule antagonists, cell-based qHTS assay: qHTS cell viability counter screen (AID 2060913); note: nearly all actives have a fitted effect of over 40% in size
# Conditions: CRE-bla HEK293T viability, CellTiter-Glo luminescence, 5 h; series mostly up to 92.4 µM
# Procedure, shortened: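 Steps: cells plated and held 18 hrs at 37 C/5% CO2; compounds and NKH477 (0.25 uM final) added; 3 hrs incubation; reporter substrate read; CellTiter-Glo added to measure cytotoxicity by luminescence.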
# Potency is the fitted concentration of half-maximal effect.
row,Compound,Potency
1,c1ccc2c(c1)Oc1ccccc1O2,inactive
2,CC(C)[C@H](C(=O)O[C@H](C#N)c1cccc(Oc2ccccc2)c1)c1ccc(Cl)cc1,inactive
3,Clc1ccc(COC(Cn2ccnc2)c2ccc(Cl)cc2Cl)cc1 (stereo not given),50.8 µM (active) and 45.1 µM (active)
4,CCCCCCCCCCCCBr,inactive
5,CCCCC(CC)COP(=O)(Oc1ccccc1)Oc1ccccc1 (stereo not given),inactive
6,C[N+](C)(C)Cc1ccccc1,inactive
7,COc1ccc(OC)c(C=O)c1,inactive
8,CCN,inactive
9,CCCN(CCC)c1c([N+](=O)[O-])cc(S(N)(=O)=O)cc1[N+](=O)[O-],43 µM (active)
10,ClC1=C(Cl)[C@]2(Cl)[C@H]3[C@H]([C@H]4C=C[C@H]3C4)[C@@]1(Cl)C2(Cl)Cl,inactive
11,O=C(O)c1cc(Cl)ccc1Cl,inactive
12,CC[C@H](N)c1ccccc1,inactive
13,Clc1ccccc1,inactive
14,COC(=O)c1ccccc1S(=O)(=O)NC(=O)N(C)c1nc(C)nc(OC)n1,inactive
15,[F][Sn]([c]1ccccc1)([c]1ccccc1)[c]1ccccc1,5.45 µM (active)
16,CCCCCCCCCC(=O)O[C@H]1CC[C@H]2[C@@H]3CCC4=CC(=O)CC[C@@H]4[C@H]3CC[C@]12C,inactive
17,O=[N+]([O-])c1ccc(Cl)c([N+](=O)[O-])c1,27.7 µM (active) and 57 µM (active)
18,O=C(O)C(Cl)(Cl)Br,inactive
19,CCN(CCO)CCn1c(Cc2ccccc2)nc2c1c(=O)n(C)c(=O)n2C,inactive
20,O=[N+]([O-])c1c2ccccc2cc2ccccc12,inactive
